From PubChem BioAssay (Tox21)
Inconclusive results are not listed. Where a call stands in place of a potency, no number is given. Calls of active or inactive are those of the source. The call rests on the fitted dose curve; in most records, active means well fitted activation curve with a large enough effect; inconclusive means small, poorly fitted or top-dose-only effect; inactive means flat fitted curve, though single readings scatter. Positions of bridges follow the written chain, without caps; N, C: chain ends. Non-standard residues stand in square brackets, D forms with d. Residues, ends and D or L forms follow the SMILES beside them. *: point of attachment. Dab(CH2SO3H) = N[C@@H](CCNCS(=O)(=O)O)C(=O)O; X3 = CC[C@@H](C)CCCCC(=O)*; Dab = NCC[C@H](N)C(=O)O

assay: qHTS assay to identify small molecule phospholipidosis (PLD) inducers (AID 1259344); conditions: HepG2 phospholipidosis, LipidTOX Red imaging, 24 h; series mostly up to 38.3 µM
Method in brief: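 After 4 h attachment on collagen I, HepG2 cells were dosed with compound alongside LipidTOX Red, kept 24 h at 37 C, fixed, and imaged for lamellar phospholipid pits.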

Row | Compound | Potency
1 | CC(C)[N+]1(C)[C@@H]2CC[C@H]1CC(OC(=O)C(CO)c1ccccc1)C2 (stereo not given in full) | inactive
2 | CCOC(=O)[C@H](CCc1ccccc1)N[C@@H](C)C(=O)N1[C@H](C(=O)O)C[C@H]2CCCC[C@@H]21 | inactive
3 | CC[C@@H](C)CCCCC(=O)N[C@@H](CCNCS(=O)(=O)O)C(=O)N[C@H](C(=O)N[C@@H](CCNCS(=O)(=O)O)C(=O)N[C@H]1CCNC(=O)[C@H]([C@@H](C)O)NC(=O)[C@H](CCNCS(=O)(=O)O)NC(=O)[C@H](CCNCS(=O)(=O)O)NC(=O)[C@H](CC(C)C)NC(=O)[C@@H](CC(C)C)NC(=O)[C@H](CCNCS(=O)(=O)O)NC1=O)[C@@H](C)O (X3-[Dab(CH2SO3H)]T[Dab(CH2SO3H)][Dab][Dab(CH2SO3H)][dL]L[Dab(CH2SO3H)][Dab(CH2SO3H)]T; lactam 4-C) | inactive
4 | CCN(CC)CC#CCOC(=O)C(O)(c1ccccc1)C1CCCCC1 (stereo not given) | inactive
5 | CN1C(=O)C[C@@H](C(=O)N[C@@H](Cc2cnc[nH]2)C(=O)N2CCC[C@H]2C(N)=O)NC1=O | inactive
6 | CCCCCCCCCCCCCCCC[n+]1ccccc1 | inactive
7 | O=C1c2ccccc2CN2C(=O)c3ccccc3CN12 | inactive
8 | CN(Cc1ccccc1)Cc1ccccc1 | inactive
9 | O=P(O)(O)CP(=O)(O)O | inactive
10 | CCN(CC)C(=S)S | inactive
11 | Cc1c(N)nc([C@H](CC(N)=O)NC[C@H](N)C(N)=O)nc1C(=O)N[C@H](C(=O)N[C@H](C)[C@@H](O)[C@H](C)C(=O)N[C@H](C(=O)NCCc1nc(-c2nc(C(=O)NCCCCN=C(N)N)cs2)cs1)[C@@H](C)O)[C@@H](O[C@@H]1O[C@@H](CO)[C@@H](O)[C@H](O)[C@@H]1O[C@H]1O[C@H](CO)[C@@H](O)[C@H](OC(N)=O)[C@@H]1O)c1cnc[nH]1 | inactive
12 | CN(C)CCC(O)(c1ccccc1)c1ccccc1Cl (stereo not given) | inactive
13 | CC[C@H]1OC(=O)[C@H](C)C(=O)[C@H](C)[C@@H](O[C@@H]2O[C@H](C)C[C@H](N(C)C)[C@H]2O)[C@](C)(OC)C[C@@H](C)C(=O)[C@H](C)[C@H]2N(CCCCn3cnc(-c4cccnc4)c3)C(=O)O[C@]12C | inactive
14 | CN[C@@H]1[C@@H](O[C@H]2O[C@H](CO)[C@@H](N)[C@H](O)[C@H]2O)O[C@H]2C[C@@H](N)[C@@H](O[C@H]3[C@H](O)[C@@H](O)[C@H](N)C[C@@H]3N)O[C@@H]2[C@@H]1O | inactive
15 | CC(C)COC(=O)OCN1C(=O)CN(CCN2CC(=O)N(COC(=O)OCC(C)C)C(=O)C2)CC1=O | inactive
16 | Cc1onc(-c2c(F)cccc2Cl)c1C(=O)N[C@@H]1C(=O)N2[C@@H]1SC(C)(C)[C@@H]2C(=O)O | inactive
17 | O=C(O)CCCC/C=C(\c1ccccc1)c1cccnc1 | inactive
18 | O=C1C2CC3CC1CC(O)(C3)C2 | inactive
19 | CN1C(C(=O)Nc2ccccn2)C(=O)c2sc(Cl)cc2S1(=O)=O (stereo not given) | inactive
20 | O=C(O)c1ccccn1 | inactive

Row | Compound | Potency
21 | CC(C)(C)c1ccc2c(S(=O)(=O)O)c(C(C)(C)C)ccc2c1 | inactive
22 | N=C(N)c1ccc(/C=C/c2ccc(C(=N)N)cc2O)cc1 | inactive
23 | O=c1[nH]c(=O)n([C@H]2C[C@H](O)[C@@H](CO)O2)cc1/C=C/Br | inactive
24 | CC(=NCc1ccccc1)c1ccccc1O | inactive
25 | CC1(C)S[C@@H]2[C@H](NC(=O)[C@@H](NC(=O)N3CCNC3=O)c3ccccc3)C(=O)N2[C@H]1C(=O)O | inactive
26 | CC(C)CCC[C@@H](C)[C@H]1CC[C@H]2[C@@H]3CC=C4C[C@@H](O)CC[C@]4(C)[C@H]3CC[C@]12C | inactive
27 | Cc1c(O)c(=O)ccn1C | inactive
28 | C=C1[C@H](CO)[C@@H](O)C[C@@H]1n1cnc2c(=O)[nH]c(N)nc21 | inactive
29 | CC1(C)C[C@@H]1C(=O)N/C(=C\CCCCSC[C@H](N)C(=O)O)C(=O)O | inactive
30 | O=C(O)/C=C/C(O)c1ccc(Cl)cc1 (stereo not given) | inactive
31 | NCCCC(=O)O | inactive
32 | CC[N+](CC)(CC)CCC(O)(c1ccccc1)C1CCCCC1 (stereo not given) | inactive
33 | CC(C)[C@H](NC(=O)[C@H](CC(=O)O)NC(=O)[C@H](CCCCN)NC(=O)[C@@H](N)CCCN=C(N)N)C(=O)N[C@@H](Cc1ccc(O)cc1)C(=O)O (H-RKDVY-OH) | inactive
34 | O=C1CC[C@@H](C(=O)N[C@H]2C[C@@H]2c2ccccc2)N1 | inactive
35 | CCCC(CCC)C(=O)OC1C[C@H]2CC[C@@H](C1)[N+]2(C)C (stereo not given in full) | inactive
36 | C[C@H](NCCc1ccc(O)cc1)[C@H](O)c1ccc(O)cc1 | inactive
37 | CCCCCCCCCCCCOS(=O)(=O)O | inactive
38 | CC12CCC(C1)C(C)(C)C2=O (stereo not given) | inactive
39 | CCCCC[C@H](O)/C=C/[C@@H]1[C@@H](C/C=C\CCCC(=O)O)[C@@H](O)C[C@H]1O | inactive
40 | O=C(CCCN1CCN2CCCC2C1)c1ccc(F)cc1 (stereo not given) | inactive
